The nature of assay [1]: qHTS assay to identify small molecule agonists of the vitamin D receptor (VDR) signaling pathway - cell viability counter screen (AID 743224). Further: nearly all actives have a fitted effect of over 50% in size. Further: potency means the concentration at half of the fitted maximal effect. In a few lines: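 Plated VDR-bla cells (4 h, 37C) received compound, incubated 16 h, then LiveBLAzer substrate 2 h RT; CellTiter-Glo added afterwards, luminescence read at 30 min.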
Background: qHTS replaces the single test concentration by a dilution series.

Assay [2] is described as follows: qHTS assay to identify small molecule agonists of the NFkB signaling pathway (AID 1159509; active means well fitted curve in the direction sought with a large enough effect in the signal ratio in the repeat runs, not every such curve was filed as active; the % refers to the signal ratio). The essentials: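 NFkB-bla ME-180 cells carry a beta-lactamase reporter under an NF-kB response element. They were plated overnight, then exposed to compounds for 5 h at 37 C. Read-out is LiveBLAzer FRET after 1.5 hr at room temperature (405 nm excitation; 460/530 nm emission).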

The nature of assay [3]: qHTS assay to identify small molecule agonists of the NFkB signaling pathway - cell viability counter screen (AID 1159515; calls by dose curve; further: nearly all actives have a fitted effect of over 55% in size; further: potency means the concentration at half of the fitted maximal effect). The essentials: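 Using the same wells as the NFkB reporter read, ME-180 NFkB-bla cells given compounds for 5 hr were assessed for viability via CellTiter-Glo, with luminescence taken after a 30 min room-temperature incubation.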
Assay [4] is described as follows: qHTS assay to identify small molecule agonists of the endoplasmic reticulum stress response signaling pathway - cell viability counter screen (AID 1159517; calls by dose curve;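 further: HeLa cells carrying an ER stress response element beta-lactamase reporter; nearly all actives have a fitted effect of over 50% in size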). The essentials:
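CellTiter-Glo was added to wells already read for beta-lactamase FRET, and luminescence was recorded 30 min later. Cells: ESRE-bla HeLa, 1,500 per well, compound exposure 5 hr at 37 C.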

Assay [5] is described as follows: qHTS assay to identify small molecule antagonists of the retinoid-related orphan receptor gamma (ROR-gamma) signaling pathway - cell viability counter screen (AID 1159520). Further: nearly all actives have a fitted effect of over 50% in size. Further: potency means the concentration at half of the fitted maximal effect. The essentials: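 Tet-on ROR gamma CHO cells (1,000/well) were plated 4 hr, given compounds in DMSO for 2 hr at 37 C, then induced with 1 uM final doxycycline for 16 hr. Viability was read as ATP by CellTiter-Glo luminescence after 30 min.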

A short description of assay [6]: qHTS assay to identify small molecule agonists of the AP-1 signaling pathway - cell viability counter screen (AID 1159525; calls by dose curve; further: nearly all actives have a fitted effect of over 55% in size; further: potency means the concentration at half of the fitted maximal effect). The essentials: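 ME-180 AP-1-bla, 2500 cells/well, Opti-MEM + 0.5% dialyzed FBS; overnight 37 °C; cpd 15-pt titration, 5 h 37 °C; CellTiter-Glo 30 min RT; luminescence read; normalised to TOAB and DMSO controls.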
A short description of assay [7]: qHTS assay to identify small molecule agonists of the AP-1 signaling pathway (AID 1159526; calls by dose curve).
Assay [8] has as its target Retinoic acid receptor RXR-alpha (Homo sapiens) (UniProt P19793). In words: qHTS assay to identify small molecule agonists of the RXR signaling pathway (AID 1159527; calls by dose curve; further: nearly all actives have a fitted effect of over 35% in size; further: potency means the concentration at half of the fitted maximal effect). The essentials: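 GeneBLAzer RXR-alpha-UAS-bla HEK 293T cells in medium with 2% charcoal-stripped FBS, pre-incubated 5 hr at 37 C, then exposed to compounds 16 hr. Beta-lactamase reporter read by FRET substrate, 2 hr room temperature, 460/530 nm emission.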

Assay [9] is described as follows: qHTS assay to identify small molecule agonists of the RXR signaling pathway - cell viability counter screen (AID 1159529). Further: nearly all actives have a fitted effect of over 50% in size. Further: potency means the concentration at half of the fitted maximal effect. The essentials:
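RXR-alpha-UAS-bla HEK 293T cells in medium with 2% charcoal-stripped FBS were preincubated 5 hr, then exposed to compounds for 16 hr at 37 C. Viability was read as CellTiter-Glo luminescence after 30 min at room temperature.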

The nature of assay [10]: qHTS assay to identify small molecule antagonists of the retinoid acid receptor (RAR) signaling pathway - cell viability counter screen (AID 1159551). Further: nearly all actives have a fitted effect of over 35% in size. Further: potency means the concentration at half of the fitted maximal effect. In a few lines: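 Retinol-stimulated (1 uM final) C3RL4 cells, compound 6 h, 37 C; readout CellTiter-Glo luminescence (ATP) after 30 min RT incubation.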
Assay [11] can be described thus: qHTS assay to identify small molecule antagonists of the retinoic acid receptor (RAR) signaling pathway (AID 1159552; further: nearly all actives have a fitted effect of over 50% in size). The essentials: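 RARE-luc C3RL4 cells; cpds + 1 uM (final) retinol, 6 hr, 37 C/5% CO2; luciferase reagent, 30 min RT, luminescence readout. Inhibitors of retinol-driven signal scored.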
A short description of assay [12]: qHTS assay to identify small molecule agonists of the retinoic acid receptor (RAR) signaling pathway (AID 1159553). Further: potency means the concentration at half of the fitted maximal effect. The note with it: C3RL4 RARE luciferase reporter, agonist, 6 h; activation: at 73.3 µM (top of the series). In a few lines:
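Reporter readout comes from luciferase under RARE control in C3RL4 cells; compound exposure lasts 6 hr at 37 C in 5% CO2, and luminescence is recorded following a 30 min room-temperature incubation with reagent.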

The nature of assay [13]: qHTS assay to identify small molecule antagonists of the vitamin D receptor (VDR) signaling pathway - cell viability counter screen (AID 743225). Further: nearly all actives have a fitted effect of over 50% in size. Further: potency means the concentration at half of the fitted maximal effect. In a few lines:
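VDR-bla HEK 293T cells, 4 h pre-incubation at 37C, then compound plus 1-alpha,25-dihydroxyvitamin D3 (3 nM final) for 16 h. After the beta-lactamase FRET read, CellTiter-Glo was added to the same wells; luminescence after 30 min at room temperature.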

Assay [14] deals with Nuclear receptor ROR-gamma (Homo sapiens) (UniProt P51449). In words: qHTS assay to identify small molecule antagonists of the retinoid-related orphan receptor gamma (ROR-gamma) signaling pathway (AID 1159521). The essentials: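 Tet-on RORγ CHO cells carrying a ROR response element–luciferase reporter were pretreated with compounds for 2 h, then induced with 1 uM (final) doxycycline hyclate for 16 h at 37 C. Antagonism was read as decreased ONE-Glo luminescence.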

Inconclusive results are not listed. The source made the active and inactive calls. Unless noted, the call rests on the fitted dose curve; in most records, active means well fitted curve in the direction sought with a large enough effect in the repeat runs; inconclusive means weak or mixed curves; inactive means no such curve, though single readings can be large; an effect the other way counts as inactive or inconclusive.

Sequence of Retinoic acid receptor RXR-alpha (Homo sapiens) (P19793 whole entry, looked up): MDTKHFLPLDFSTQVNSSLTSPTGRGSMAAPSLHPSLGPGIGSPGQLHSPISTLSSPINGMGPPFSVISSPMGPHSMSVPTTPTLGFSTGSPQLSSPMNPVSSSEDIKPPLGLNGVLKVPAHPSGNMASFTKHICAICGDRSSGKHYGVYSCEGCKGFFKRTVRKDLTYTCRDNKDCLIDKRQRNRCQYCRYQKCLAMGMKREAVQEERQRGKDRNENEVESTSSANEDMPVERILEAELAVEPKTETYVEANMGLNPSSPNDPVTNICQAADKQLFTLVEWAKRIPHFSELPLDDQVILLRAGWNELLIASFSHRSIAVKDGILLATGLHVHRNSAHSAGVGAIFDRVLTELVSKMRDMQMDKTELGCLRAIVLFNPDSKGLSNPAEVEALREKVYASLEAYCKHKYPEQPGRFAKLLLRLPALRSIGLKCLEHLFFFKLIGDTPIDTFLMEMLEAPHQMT

Regarding `CCCCCCCCCCC(=O)O`, the Potency result in assay [1], in assay [2], in assay [3], in assay [4], in [5] and in [6] was “inactive” throughout. In addition, the Potency result in assay [7], in [9], in assay [10], in [11] and in assay [12] was “inactive” in each case. For the same compound, in assay [8], the Potency was 49.6 µM (active).

Turning to `C/C=C/C=C/C=O`, the Potency result in assay [1], in assay [13], in assay [2], in assay [3], in assay [4] and in assay [5] was “inactive” throughout. The Potency result in assay [6], in [8], in assay [9] and in assay [10] was “inactive” in each case.

As for `CCCCN(CCCC)C(C(N)=O)c1ccc(OC)cc1` (configuration not stated), the Potency result in assay [1], in assay [13], in assay [2], in assay [3], in assay [4] and in assay [5] was “inactive” throughout. Besides, the Potency entry in assay [6], in assay [7], in [8], in assay [9] and in assay [10] was “inactive” each time.

`O=C1Cc2cc(Cl)ccc2N1`: the Potency result in [1], in assay [13], in assay [2], in [3], in [5] and in assay [14] was “inactive” in each case. The Potency entry in assay [6], in assay [7], in assay [8], in assay [9], in [10] and in assay [12] was “inactive” throughout.

As for `CC1CC(OC(=O)C(O)c2ccccc2)CC(C)(C)N1C` (configuration not stated), the Potency result in assay [1], in [13], in assay [2], in assay [3], in assay [5] and in assay [14] was “inactive” each time. In addition, the Potency entry in assay [6], in assay [7], in [9], in [10], in assay [11] and in assay [12] was “inactive” in each case.

On to `Nc1ccc(N=Nc2ccccc2)c(N)c1`, for which the Potency entry in [13], in assay [2], in assay [3], in [14], in assay [6] and in assay [10] was “inactive” throughout. Moreover, in assay [11], the Potency result was “inactive”. The Potency in assay [12] was 0.238 µM (active).

Take `C=C(C)[C@@H]1CCC2=CCC[C@@H](C)[C@]2(C)C1`: the Potency entry in [2], in assay [3], in assay [5], in assay [6], in assay [7] and in assay [10] was “inactive” each time. The Potency entry in assay [11] and in [12] was “inactive” in each case.

On to `Cc1c(C)c2c(c(C)c1OC(=O)CCC(=O)OCCO)CC[C@@](C)(CCC[C@H](C)CCC[C@H](C)CCCC(C)C)O2`, for which the Potency in assay [1] is 26.6 µM (active); in assay [13], 26.8 µM (active). Moreover, the Potency entry in assay [2], in assay [3], in assay [5], in assay [6] and in assay [9] was “inactive” throughout.

Take `CCc1ccccc1`: the Potency entry in [1], in assay [13], in assay [2], in assay [3], in assay [5] and in assay [14] was “inactive” each time. For the same compound, the Potency entry in [7], in [9], in [10], in assay [11] and in [12] was “inactive” throughout.

Turning to `O=c1cc(-c2ccccc2)oc2ccc3ccccc3c12`, the Potency is 19.5 µM (active) in assay [1]; 54.9 µM (active) in assay [3]; 27.3 µM (active) in assay [5]; 24.5 µM (active) in assay [6]; 19.5 µM (active) in assay [9]; 24.3 µM (active) in [10]. The Potency entry in assay [2], in assay [14] and in [8] was “inactive” throughout.

As to `CN(C)CCN1C(=O)c2ccccc2N(C)c2ccccc21`, the Potency entry in [1], in assay [13], in assay [2], in assay [3], in assay [5] and in assay [14] was “inactive” throughout. In addition, the Potency result in assay [6], in assay [8], in assay [9], in assay [10], in assay [11] and in assay [12] was “inactive” each time.

Source of the values: PubChem BioAssay (Tox21).
